An excerpt weighted towards active compounds, which were near 2.4% of everything screened.
AmpC inh no det = AmpC beta-lactamase inhibition, detergent-free assay; Potency, µM (series often up to 28.7 µM), for the others: at the highest dose activity change, negative = inhibition; AmpC nitrocefin hydrolysis, absorbance 480 nm, no detergent; hit rate 1.8% among 71,000; P00811; also: % of control where 0% means no effect
Target sequence (P00811 whole entry, looked up): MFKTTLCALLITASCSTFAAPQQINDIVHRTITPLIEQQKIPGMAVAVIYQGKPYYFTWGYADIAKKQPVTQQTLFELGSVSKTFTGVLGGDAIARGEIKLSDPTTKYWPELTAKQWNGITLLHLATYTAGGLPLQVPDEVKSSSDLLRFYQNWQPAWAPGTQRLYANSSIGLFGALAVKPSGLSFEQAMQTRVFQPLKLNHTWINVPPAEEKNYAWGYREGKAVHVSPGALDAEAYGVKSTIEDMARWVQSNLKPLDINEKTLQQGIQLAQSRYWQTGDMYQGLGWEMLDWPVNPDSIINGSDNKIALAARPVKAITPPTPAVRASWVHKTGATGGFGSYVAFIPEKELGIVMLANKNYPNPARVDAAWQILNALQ
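AmpC, 20 mM phosphate pH 7.0; 15 min cpd preinc, RT; start with nitrocefin (800 uM stock); A480 kinetic read, 20 s intervals, 4 min. No-enzyme wells = negative control.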
AmpC det inh = inhibitors of E. coli AmpC beta-lactamase with detergent; Potency, µM (top dose mostly 28.7 µM), inactives show top-dose activity change, negative = inhibition; P00811; hit rate 0.09% among 71,000; AID 584; purified AmpC, nitrocefin hydrolysis with detergent; active = well fitted curve in the direction sought with a large enough effect; inconclusive = small, poorly fitted or top-dose-only effect; also: % is scaled to controls: 0 for no effect and ±100 for the full control effect
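E. coli AmpC (5.3 nM) in 20 mM phosphate pH 7.0 with 0.01% Triton X-100, preincubated 15 min RT with compound; nitrocefin (2 uL of 800 uM stock) hydrolysis followed by 480 nm absorbance every 20 s over 4 min.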
Prx2 Sm inh = Schistosoma mansoni Prx2 inhibition; S. mansoni Prx2 activity coupled to TGR/GSH (TGR is thioredoxin glutathione reductase), NADPH fluorescence loss, qHTS; Potency, µM; hit rate 0.07% among 65,000
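Purified S. mansoni TGR and Prx2 in pH 7.4 phosphate buffer with EDTA and Tween-20 were preincubated with compounds for 15 min. Further NADPH/GSH was added, then a 2.5 mM H2O2 aliquot initiated turnover, followed kinetically by NADPH fluorescence.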
Anthrax LT inh = blocks cellular internalization of anthrax lethal toxin; AID 912; hit rate 0.67% among 70,000; Potency, µM (series often up to 40 µM), for the others: at the top dose activity change, negative = inhibition, most hits filed as inhibitors; Cells, anthrax lethal toxin internalization, FRET ratio (460/530); also: % is scaled to controls: 0 for no effect and ±100 for the full control effect; nearly all actives have a fitted effect of over 50% in size
* marks the source's active call; other numbers are inactive results; i = inactive; ? = inconclusive; . = no result shown; [ ] = remark or other dose. Unless noted, calls follow the shape of the full dose curve. Potency is read from the fitted curve at half-maximal effect.

SMILES | AmpC inh no det | AmpC det inh | Prx2 Sm inh | Anthrax LT inh
CCN1CCN(CCC(=O)Nc2ccccc2OC)CC1 | -2.6% | -5.3% | >57 | -11.8%
COc1ccc(CNC(=O)Nc2cccs2)cc1OC | -6.9% | -3.7% | >57 | -21.3%
CCOC(=O)N1CCN(c2c(NCCCOC(C)C)c(=O)c2=O)CC1 | 3.98µM*[single pt active] | 7.7% | >57 | -14.3%
CCOC(=O)N1CCC(Nc2c(NCCN3CCN(Cc4ccccc4)CC3)c(=O)c2=O)CC1 | 2.7% | -0.3% | >57 | -6.9%
COc1ccc(-c2coc3ccc(O[C@@H]4O[C@@H](COC(C)=O)[C@@H](OC(C)=O)[C@@H](OC(C)=O)[C@H]4OC(C)=O)cc3c2=O)cc1 | 67.1% | -3.3% | >57 | ?
O=C(O)CCSc1ncnc2nc[nH]c12 | 2.4%[5.75 µM] | -3.5%[5.75 µM] | >57 | -7.6%[8 µM]
Cc1noc(C)c1S(=O)(=O)N(CC(=O)NCc1ccc2c(c1)OCO2)c1ccc(C(C)C)cc1 | -9.3% | 6.4% | >57 | 5.01µM*
CCC(C)N1CC23C=CC(O2)C(C(=O)OC)C3C1=O (configuration not stated) | 3.98µM*[single pt active] | 12.5% | >57 | 9.9%
O=C(NCCN1C(=O)C2C3C=CC(C3)C2C1=O)N1CCOCC1 (configuration not stated) | 3.98µM*[single pt active] | 11.9% | >57 | -6.8%
O=C(O)CCC(=O)N1CCN(c2ccccn2)CC1 | ? | 16.6% | >57 | -8.6%
CCOC(=O)C1Cn2c(nc3c(c2=O)C2(CCCC2)Cc2ccccc2-3)S1 (configuration not stated) | 71.4% | -3.7% | . | ?
OC(CN1C2=NCCCN2c2ccccc21)c1ccc(Cl)cc1 (configuration not stated) | 3.98µM*[single pt active] | 13.0% | >57 | ?
Cc1ccc(S(=O)(=O)NCCn2c(C)cc3ccccc32)cc1 | 15.8µM*[single pt active] | -3.5% | >57 | -8.8%
O=C(Nc1ccc(CN2CCOCC2)cc1)c1ccc(-c2ccc(Br)cc2)o1 | 119.5% | -6.0% | >57 | 12.6µM*
N[C@@H]1CCc2cc(O)c(O)cc2C1 | -10.4% | -0.6% | >57 | ?
CNc1ccc2oc(C[C@@H]3O[C@@]4(CC[C@H]3C)O[C@@H]([C@@H](C)C(=O)c3ccc[nH]3)[C@@H](C)C[C@H]4C)nc2c1C(=O)O | 6.2% | -11.3% | >57 | ?
O=C(CCCN1CCC2(CC1)C(=O)N(CCc1ccc(N=C=S)cc1)CN2c1ccccc1)c1ccc(F)cc1 | 30.7% | -4.6% | >57 | ?
CCN(CC)c1ccc(NC(=O)C2CCCN(S(=O)(=O)c3cccnc3)C2)c(C)c1 (configuration not stated) | 3.98µM*[single pt active] | 15.6% | >57 | -13.0%
Cc1nc2c(c(=O)n1Cc1ccccc1Cl)c1nc3ccccc3nc1n2Cc1ccco1 | 5.8% | 0.5% | >57 | 7.94µM*
COc1ccc(NC(=O)C2CCCN(S(=O)(=O)c3cccnc3)C2)c(OC)c1 (configuration not stated) | 3.98µM*[single pt active] | 15.5% | >57 | -2.5%
CC(C)(C)OC(=O)N1CCC(C(N)=O)CC1 | 3.98µM*[single pt active] | 12.2% | >57 | -13.2%
O=c1c(-c2ccc3c(c2)OCCO3)coc2c(CN3CCOCC3)c(O)ccc12 | 4.2% | 12.3% | >57 | -18.5%
Cc1cc2ccccc2n1CCNC(=O)C(C)C | 21.5% | 10.0% | >57 | -6.1%
CCOC(=O)c1ccc(NC(=O)c2ccc(C)c(S(=O)(=O)N3CCOCC3)c2)cc1 | 79.9% | -0.7% | ? | 12.6µM*
C[C@@]12CCC(=O)C=C1CC[C@@H]1[C@@H]2[C@H](O)C[C@]2(C)[C@@H]1CC[C@]2(O)C(=O)COC(=O)CCC(=O)O | 6.4% | -4.4% | >25.6 | -1.5%
SMILES | AmpC inh no det | AmpC det inh | Prx2 Sm inh | Anthrax LT inh
CCN1CCN(Cc2ccc(NC(=O)Nc3ccccc3OC)cc2)CC1 | 3.98µM*[single pt active] | 19.4% | >57 | ?
Ic1ccccc1CN[C@@H]1C2CCN(CC2)[C@H]1C(c1ccccc1)c1ccccc1 | 90.8% | 0.1% | >57 | 15.8µM*
CCOC(=O)C1[C@H]2C(=O)N(C(C)c3ccc(OC)cc3)C[C@]23C=C[C@H]1O3 (some centres not stated) | -10.8% | -2.3% | >57 | ?
OC(c1ccc(Cl)cc1)(c1ccc(Cl)cc1)C(Cl)(Cl)Cl | -12.7% | 8.8% | . | ?
NC(=O)c1ncn([C@@H]2O[C@@H](CO)[C@@H](O)[C@H]2O)n1 | 7.9% | -2.6% | ? | .
COc1ccc(S(=O)(=O)N2CCCC(C(=O)Nc3cccnc3)C2)cc1Cl (configuration not stated) | 40.7% | 9.7% | >57 | -10.5%
O=C(CN(C1CC1)S(=O)(=O)c1ccc(S(=O)(=O)NC2CCCCC2)cc1)Nc1ccccc1 | -22.0% | -2.8% | >57 | 10µM*
O=[As](O)(O)c1ccc2nc3cc([As](=O)(O)O)ccc3nc2c1 | 1.4%[5.75 µM] | -0.7%[5.75 µM] | . | 0.7%[8 µM]
COc1ccc(C(C)(C)C)cc1NC(=O)Nc1ccc2c(c1)OCO2 | -3.8% | -0.3% | >57 | 10µM*
CCCCOCC1CO1 (configuration not stated) | -6.7% | 21.5% | . | 1.7%
COc1ccc(Cl)cc1NC(=O)Cn1c(=O)n2nc(C)nc2c2ccccc21 | 3.98µM*[single pt active] | 11.1% | >57 | -4.0%
O=C(CCN1C(=O)C2C3C=CC(C3)C2C1=O)NCCc1ccccc1 (configuration not stated) | 16.7% | -3.5% | >57 | -9.5%
O=C(NCCN1C(=O)C2C3C=CC(C3)C2C1=O)Nc1ccccc1O (configuration not stated) | 3.98µM*[single pt active] | 14.5% | >57 | -6.1%
O=C1CCn2nc(-c3ccc(Cl)cc3)cc2N1 | 3.98µM*[single pt active] | 10.8% | >57 | -13.1%
O=C(O)CC[C@@]1(c2ccccc2)NC(=O)NC1=O | -8.4%[5.75 µM] | -4.6%[5.75 µM] | >57 | ?
CCOC(=O)C1CCN(c2c(NCCCN3CCN(Cc4ccccc4)CC3)c(=O)c2=O)CC1 | 18.8% | 9.8% | >57 | 2.7%
N[C@H](Cn1cc(I)c(=O)[nH]c1=O)C(=O)O | 1.6% | -3.3% | >57 | ?
O=C1C2CC=CCC2C(=O)N1SC(Cl)(Cl)Cl (configuration not stated) | ? | -3.5% | . | 3.16µM*
Cc1c(NC(=O)CCCCCN2C(=O)C3C4C=CC(C4)C3C2=O)c(=O)n(-c2ccccc2)n1C (configuration not stated) | 2.51µM*[single pt active] | 10.9% | >57 | 1.7%
Cc1ccc2c(CC(=O)OCc3csc(C)n3)coc2c1 | 37.2% | -3.8% | >57 | 3.3%
COc1ccccc1C(=O)n1nc(-c2cccnc2)nc1N | 3.98µM*[single pt active] | 12.9% | >57 | 27.9%
COc1ccc(-c2coc3ccc(O[C@@H]4O[C@@H](COC(C)=O)[C@@H](OC(C)=O)[C@@H](OC(C)=O)[C@H]4OC(C)=O)c(OC(C)=O)c3c2=O)cc1 | 71.3% | 1.8% | >57 | -6.9%
CC[C@H](Cc1c(I)cc(I)c(N)c1I)C(=O)O | -12.7%[12.8 µM] | -1.5%[12.8 µM] | >57 | 2.0%[3.58 µM]
O=c1ccc2cc(O[C@@H]3O[C@@H](CO)[C@@H](O)[C@@H](O)[C@H]3O)c(O)cc2o1 | 0.0% | 1.0% | >57 | ?
COCCCNCC(=O)Nc1ccc(OC(F)(F)F)cc1 | 3.4% | -6.2% | >57 | -27.8%

Compound activity from PubChem.
